# According to paper PMC7862700, “An all-to-all approach to the identification of sequence-specific readers for epigenetic DNA modifications on cytosine”:
# Tests used:
# Assay in all cases: DAPPL (digital affinity profiling via proximity ligation, sequencing); 10 mM Tris-HCl pH 7.5, 50 mM NaCl, 1 mM DTT, 4% glycerol, room temperature, 30 min; GST-TFs on glutathione beads, 16-mer random dsDNA library, 0.1% formaldehyde crosslink after washing; high values mean tight binding
# Conditions in all cases: protein: recombinant; tags: N-terminal GST; dsDNA, one strand shown
# ETV1 = ETV1 (Homo sapiens, UniProt P50549 1-477)
# Procedure, shortened: (§1)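 Sequencing on an Illumina NextSeq500 followed washing, crosslinking with 0.1% formaldehyde, proximity ligation (BsaI/T4 ligase, 1 h, 37 °C) and PCR amplification of pools that had been incubated for 30 min at room temperature with 200 nmole of a random double-stranded 16-mer DNA library in Tris/NaCl/DTT/glycerol buffer. Each pool held DNA-barcoded human transcription factors, expressed in yeast as GST fusions and captured on glutathione beads, plus a tag-only sample. Binding signal is a hexamer's read frequency for a factor divided by its frequency in the tag-only sample.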
# ERF = target: T1, ERF (Homo sapiens, UniProt P50548 1-548)
# T1 sequence: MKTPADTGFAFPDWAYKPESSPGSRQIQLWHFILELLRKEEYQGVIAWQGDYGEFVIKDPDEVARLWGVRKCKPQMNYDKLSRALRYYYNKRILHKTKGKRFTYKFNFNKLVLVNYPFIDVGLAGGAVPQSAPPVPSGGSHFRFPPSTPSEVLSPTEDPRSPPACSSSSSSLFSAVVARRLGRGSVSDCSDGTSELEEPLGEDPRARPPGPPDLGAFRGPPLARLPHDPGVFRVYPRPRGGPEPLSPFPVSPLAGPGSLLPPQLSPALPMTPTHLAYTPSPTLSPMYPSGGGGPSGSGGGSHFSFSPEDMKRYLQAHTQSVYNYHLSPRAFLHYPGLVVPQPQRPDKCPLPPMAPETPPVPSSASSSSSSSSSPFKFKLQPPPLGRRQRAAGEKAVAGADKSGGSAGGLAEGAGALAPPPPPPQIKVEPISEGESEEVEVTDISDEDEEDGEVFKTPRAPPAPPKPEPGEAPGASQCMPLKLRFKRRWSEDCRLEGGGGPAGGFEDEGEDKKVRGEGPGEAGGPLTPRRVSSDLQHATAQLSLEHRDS
# Procedure, shortened: as §1
# ETV3L = target: T2, ETV3L (Homo sapiens, UniProt Q6ZN32 1-361)
# T2 sequence: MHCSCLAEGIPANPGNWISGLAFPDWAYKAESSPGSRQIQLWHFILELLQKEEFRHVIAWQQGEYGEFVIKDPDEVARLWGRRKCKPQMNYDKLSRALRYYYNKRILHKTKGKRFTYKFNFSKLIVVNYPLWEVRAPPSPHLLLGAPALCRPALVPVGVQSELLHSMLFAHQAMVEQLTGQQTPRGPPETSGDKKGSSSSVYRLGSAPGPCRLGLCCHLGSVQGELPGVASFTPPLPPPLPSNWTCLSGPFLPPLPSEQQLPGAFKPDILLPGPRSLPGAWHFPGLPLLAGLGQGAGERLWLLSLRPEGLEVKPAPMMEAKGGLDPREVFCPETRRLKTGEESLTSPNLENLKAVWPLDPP
# Procedure, shortened: as §1
# ETS2 = target: T3, ETS2 (Homo sapiens, UniProt P15036 1-469)
# T3 sequence: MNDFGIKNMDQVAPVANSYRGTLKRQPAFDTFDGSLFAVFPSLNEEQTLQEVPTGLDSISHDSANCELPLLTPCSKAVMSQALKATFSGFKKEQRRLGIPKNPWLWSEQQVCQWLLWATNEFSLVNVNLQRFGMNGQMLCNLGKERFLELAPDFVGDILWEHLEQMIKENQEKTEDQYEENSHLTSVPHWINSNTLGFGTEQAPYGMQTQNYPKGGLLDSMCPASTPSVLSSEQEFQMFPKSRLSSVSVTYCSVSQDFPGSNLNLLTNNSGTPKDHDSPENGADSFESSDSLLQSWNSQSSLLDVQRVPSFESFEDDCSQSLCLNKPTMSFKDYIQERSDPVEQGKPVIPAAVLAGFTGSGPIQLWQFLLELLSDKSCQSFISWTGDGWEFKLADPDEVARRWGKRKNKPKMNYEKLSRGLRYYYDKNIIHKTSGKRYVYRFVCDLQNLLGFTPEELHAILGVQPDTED
# Procedure, shortened: as §1
# SPDEF = target: T4, SPDEF (Homo sapiens, UniProt O95238 1-335)
# T4 sequence: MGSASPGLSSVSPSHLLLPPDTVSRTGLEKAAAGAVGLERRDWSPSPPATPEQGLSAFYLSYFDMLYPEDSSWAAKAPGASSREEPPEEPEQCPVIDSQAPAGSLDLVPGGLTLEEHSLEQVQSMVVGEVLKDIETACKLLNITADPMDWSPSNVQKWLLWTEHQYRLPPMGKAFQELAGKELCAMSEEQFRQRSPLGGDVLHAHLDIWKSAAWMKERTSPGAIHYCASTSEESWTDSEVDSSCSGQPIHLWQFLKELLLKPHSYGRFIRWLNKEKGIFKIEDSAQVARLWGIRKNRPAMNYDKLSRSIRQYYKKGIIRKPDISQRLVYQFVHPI
# Procedure, shortened: as §1
# ETV7 = target: T5, ETV7 (Homo sapiens, UniProt Q9Y603 1-341)
# T5 sequence: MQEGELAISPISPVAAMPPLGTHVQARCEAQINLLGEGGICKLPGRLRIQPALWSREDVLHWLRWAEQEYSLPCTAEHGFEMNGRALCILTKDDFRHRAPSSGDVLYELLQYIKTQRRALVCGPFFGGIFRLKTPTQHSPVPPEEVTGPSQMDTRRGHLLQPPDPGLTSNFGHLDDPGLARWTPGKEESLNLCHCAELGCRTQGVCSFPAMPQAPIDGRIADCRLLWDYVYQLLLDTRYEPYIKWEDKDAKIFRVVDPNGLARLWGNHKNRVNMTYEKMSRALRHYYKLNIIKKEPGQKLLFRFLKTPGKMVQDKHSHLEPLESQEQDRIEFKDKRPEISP
# Procedure, shortened: as §1
# ELF5 = target: T6, ELF5 (Homo sapiens, UniProt Q9UKW6-2 1-255)
# T6 sequence: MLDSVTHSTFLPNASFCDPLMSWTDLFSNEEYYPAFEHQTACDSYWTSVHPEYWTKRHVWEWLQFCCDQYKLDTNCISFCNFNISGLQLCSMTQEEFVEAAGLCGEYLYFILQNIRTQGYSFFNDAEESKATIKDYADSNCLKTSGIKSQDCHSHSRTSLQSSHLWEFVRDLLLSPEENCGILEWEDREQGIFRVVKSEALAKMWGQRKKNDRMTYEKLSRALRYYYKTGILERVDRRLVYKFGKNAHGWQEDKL
# Procedure, shortened: as §1
# ETV3 = target: T7, ETV3 (Homo sapiens, UniProt P41162-2 1-143)
# T7 sequence: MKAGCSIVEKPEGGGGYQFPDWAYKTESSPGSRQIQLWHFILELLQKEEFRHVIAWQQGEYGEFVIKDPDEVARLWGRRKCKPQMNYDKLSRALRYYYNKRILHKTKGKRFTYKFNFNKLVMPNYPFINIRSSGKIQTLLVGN
# Procedure, shortened: as §1
# ETV6 = ETV6 (Homo sapiens, UniProt P41212 1-452)
# Procedure, shortened: as §1
# Sequence of ETV6 (P41212 whole entry): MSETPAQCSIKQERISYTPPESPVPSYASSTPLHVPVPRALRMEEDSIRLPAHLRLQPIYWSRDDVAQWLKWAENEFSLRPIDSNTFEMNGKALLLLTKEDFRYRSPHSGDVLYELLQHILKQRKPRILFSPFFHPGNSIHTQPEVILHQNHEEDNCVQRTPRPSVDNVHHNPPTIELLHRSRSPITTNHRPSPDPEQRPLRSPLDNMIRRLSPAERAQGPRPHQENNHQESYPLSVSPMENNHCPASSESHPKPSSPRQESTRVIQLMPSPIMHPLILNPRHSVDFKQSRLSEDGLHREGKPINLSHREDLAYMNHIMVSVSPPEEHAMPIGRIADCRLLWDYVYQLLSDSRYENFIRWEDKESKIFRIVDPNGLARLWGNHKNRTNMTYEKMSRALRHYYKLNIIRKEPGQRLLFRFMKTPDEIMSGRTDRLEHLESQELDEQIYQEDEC
# Sequence of ETV1 (P50549 whole entry, the tested form may be a part): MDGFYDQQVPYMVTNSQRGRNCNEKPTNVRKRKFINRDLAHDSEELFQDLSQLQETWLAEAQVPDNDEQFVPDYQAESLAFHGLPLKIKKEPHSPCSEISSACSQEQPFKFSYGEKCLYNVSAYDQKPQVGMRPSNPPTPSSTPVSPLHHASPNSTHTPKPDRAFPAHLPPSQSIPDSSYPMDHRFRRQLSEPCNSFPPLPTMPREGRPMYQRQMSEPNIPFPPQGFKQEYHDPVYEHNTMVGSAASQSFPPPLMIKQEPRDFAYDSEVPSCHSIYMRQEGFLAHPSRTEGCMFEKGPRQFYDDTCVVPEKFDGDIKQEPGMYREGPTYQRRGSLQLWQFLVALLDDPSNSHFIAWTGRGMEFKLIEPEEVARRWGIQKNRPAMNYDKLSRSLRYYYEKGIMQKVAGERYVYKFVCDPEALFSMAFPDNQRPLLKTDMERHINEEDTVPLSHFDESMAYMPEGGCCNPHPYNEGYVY
sequence,measurement,setting,value
GAACTT,binding signal,ETV1,"1.68 fold enrichment (6-mer frequency, TF over GST control)"
same,binding signal,ERF,"1.56 fold enrichment (6-mer frequency, TF over GST control)"
same,binding signal,ETV3L,"1.58 fold enrichment (6-mer frequency, TF over GST control)"
same,binding signal,ETS2,"1.61 fold enrichment (6-mer frequency, TF over GST control)"
same,binding signal,SPDEF,"1.61 fold enrichment (6-mer frequency, TF over GST control)"
same,binding signal,ETV7,"1.62 fold enrichment (6-mer frequency, TF over GST control)"
same,binding signal,ELF5,"1.96 fold enrichment (6-mer frequency, TF over GST control)"
same,binding signal,ETV3,"1.69 fold enrichment (6-mer frequency, TF over GST control)"
same,binding signal,ETV6,"1.73 fold enrichment (6-mer frequency, TF over GST control)"
